This is a sample that favours compounds with a hit; in the whole collection about 2.4% have one here.
Casp7 inh: allosteric or competitive inhibitors of human caspase-7. AID 889. actives 0.02% (n = 75,000). recombinant caspase-7, Ac-DEVD-AFC fluorescence rate. Potency, µM (series often up to 57.5 µM), for the others: top-dose activity change, negative = inhibition, actives largely listed as inhibitors; active means well fitted inhibition curve with a large enough effect in the main read-out, with a control signal flat, not every such curve was filed as active; inconclusive means small, poorly fitted or top-dose-only effect, or a change in a side signal; further: % of control where 0% means no effect
Hsp90 Hop PPI: changes Hsp90-Hop TPR2A binding signal, up or down. AlphaScreen TPR2A-His6 binding biotin-Hsp90 C-terminal peptide. Potency, µM (top dose mostly 57 µM), for the others: at the top dose activity change, negative = inhibition. actives 0.44% (n = 71,000). AID 595; active means well fitted curve in either direction with a large enough effect; inconclusive means small, poorly fitted or top-dose-only effect, or another doubt; further: on the % scale 0 is the no-effect control and ±100 the full control effect
ALOX15B inhib: inhibitors of human 15-lipoxygenase 2 (ALOX15B); O15296; purified 15hLO-2, xylenol orange hydroperoxide absorbance; Potency, µM (highest dose often 57.1 µM), inactives show at the highest dose activity change, negative = inhibition, actives largely listed as inhibitors; actives 0.56% (n = 110,000); further: on the % scale 0 is the no-effect control and ±100 the full control effect; nearly all actives have a fitted effect of over 60% in size
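Enzyme 50 nM, AA 45 uM, 25 mM Hepes pH 7.5 + 0.01% Triton X-100; cpd preinc 15 min RT, rxn 90 min RT; stop/detect with 200 uM XO + 300 uM Fe(II) in 50 mM H2SO4, 30 min; A573/A405.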
ALOX15 inhib: blocks human 15-lipoxygenase activity; purified 15hLO-1, xylenol orange hydroperoxide absorbance; P16050; actives 1.4% (n = 74,000); Potency, µM (highest dose often 57.1 µM), inactives show top-dose activity change, negative = inhibition, usual class: inhibitors; further: on the % scale 0 is the no-effect control and ±100 the full control effect; nearly all actives have a fitted effect of over 55% in size
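40 nM 15hLO-1 + cpd, 15 min RT; start w/ 50 uM AA (final), 6 min RT; stop/detect w/ 200 uM XO + 300 uM Fe(II) in 50 mM H2SO4, 30 min; A573/A405. Buffer 25 mM Hepes pH 7.5, 0.01% Triton X-100. No-enzyme wells as negative control.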
Casp1 inh: caspase-1 (human) inhibition, allosteric or competitive. actives 0.03% (n = 75,000). Potency, µM (top dose mostly 57.5 µM), for the others: at the highest dose activity change, negative = inhibition, hits mostly inhibitors. Caspase-1 enzyme, Ac-WEHD-AFC fluorogenic rate. P29466;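 further: plate controls were vehicle for no effect and no substrate for full effect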
Tau fil binding: binders of human tau filaments | recombinant tau filaments, thioflavin S fluorescence, 15 h; filaments grown with octadecylsulfate alongside compound | P10636 | actives 2% (n = 71,000) | Potency, µM (top dose mostly 57.1 µM), for inactives: at the top dose activity change, negative = inhibition;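 further: on the % scale 0 is the no-effect control and ±100 the full control effect; actives lower thioflavin S fluorescence by blocking filaments or displacing dye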
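His-tagged recombinant human tau (exons 2, 3, 10; 1 uM final) fibrillized with 30 uM sodium octadecylsulfate, 15 h at 37 C, in pH 7.4 HEPES buffer with 10 uM thioflavine S and 5 mM DTT. Reduced ThS fluorescence (450/510 nm) marks activity.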
An asterisk follows results filed as active; i = inactive; ? = inconclusive; . = no result given; ! = not active in a repeat; [ ] = remark or other dose. Unless noted, the call rests on the fitted dose curve; in most records, active means well fitted curve in the direction sought with a large enough effect; inconclusive means small, poorly fitted or top-dose-only effect, or another doubt; inactive means no such curve, though single readings can be large; an effect the other way counts as inactive or inconclusive. Potency means the concentration at half of the fitted maximal effect.

SMILES	Casp7 inh	Hsp90 Hop PPI	ALOX15B inhib	ALOX15 inhib	Casp1 inh	Tau fil binding
CN(C)c1ccc(-c2cc(-n3ccnc3)ncn2)cc1	?	-9%	-14%	?	?	-9%
Cc1ncsc1C(=O)Nc1nc2c(s1)CC(C)CC2 (stereo not drawn)	-1%	-4%	7%	-5%	-2%	-2%
Fc1cccc(Cl)c1/C=N\N=C1c2ccccc2-c2ccccc21	2%[11.5 µM]	?	-1%[11.4 µM]	-1%[11.4 µM]	-3%[11.5 µM]	4µM*
CCOC(=O)C1=C(CSc2nc3c(cc2C#N)CN(C)CC3)OC(N)=C(C#N)C1c1ccccc1 (stereo not drawn)	.	.	12%	.	.	.
COCCn1c(=O)c(-c2cc(F)cc(F)c2)nc2cnc(Oc3cccc(Cl)c3)nc21	?	-10%	-4%	5%	.	13µM*
NCCNCCNCCN	-2%	6.3µM*	27%	45%	-5%	2%
CC(C)(C)C(=O)/C=C(N)/C=C/c1ccccc1	-8%	-12%	-13%	-14%	-1%	25µM*
CCOC(=O)C(C(C)=O)c1c(Br)c(O)c(O)c2c(C(=O)c3ccc(C)cc3)coc12 (stereo not drawn)	-3%	?	?	2µM*	-2%	10µM*
CCOC(=O)N1CCN(C(=O)C(C)(C)Oc2ccc(Cl)cc2)CC1	-2%	1%	5%	8%	-3%	0%
CC(NC(=O)c1ccco1)C(c1cccs1)N1CCN(c2ccccc2F)CC1 (stereo not drawn)	-3%	-1%	.	-7%	-3%	6%
C=CCNC(=O)C1CCN(c2nc(C)cc(-c3ccccc3)n2)CC1	-1%	5%	-2%	-7%	-2%	5%
COc1ccc(OC)c(C2CC(=O)N3CN(c4ccc(C)c(Cl)c4)CSC3=C2C#N)c1 (stereo not drawn)	-9%	-7%	?	?	-6%	-17%
Cc1ccc2c(c1)C1(C(=O)N2C)N2CC3(C)CN1CC(C)(C2)C3=O (stereo not drawn)	-1%	-3%	3%	5%	5%	-9%
O=c1cc(Nc2ccc3c(c2)OCO3)[nH]c(=O)n1-c1ccc(Br)cc1	-10%	-18%	.	9%	-2%	16µM*
NC1(C(=O)O)CC(C(=O)O)C1 (stereo not drawn)	1%	1%	30%	20µM*!	-9%	?
CCN1C(=O)c2c(C)nc3ccccc3c2C1=O	0%	-6%	-3%	-10%	0%	16µM*
O=C(CSc1nnc(C2COc3ccccc3O2)o1)Nc1nccs1 (stereo not drawn)	-2%	13µM*	.	88%	0%	-2%
O=C(Cc1nc2ccccc2s1)c1ccc(O)cc1O	-27%	-1%	-5%	16µM*	?	23%
Nc1[nH]nc2nc3ccccc3nc12	0%	-8%	-9%	-8%[25.6 µM]	-2%	40µM*
Cc1ccc(C(NC(=O)N2CCOCC2)=C(Cl)Cl)cc1F	-1%	-8%	10%	3%	1%	-12%
CCc1ccc(C2CC(=O)NC(SCC(=O)OC(C)C)=C2C#N)cc1 (stereo not drawn)	.	.	-5%	.	.	.
O=C(NCC1CCCO1)c1cc(C(=O)C2CC2)c[nH]1 (stereo not drawn)	.	.	2%	.	.	.
COc1ccc(OC)c(N=c2ssnc2Cl)c1	.	.	25µM*	.	.	.
Cc1csc(NC(=O)C2C3C=CC(O3)C2C(=O)O)n1 (stereo not drawn)	-1%	-3%	5%	7%	0%	-2%
NS(=O)(=O)c1ccc(N=Nc2cc3ccccc3c(C(=O)O)c2O)cc1	-8%[11.5 µM]	?	-10%[11.4 µM]	-10%[11.4 µM]	2%[11.5 µM]	1.3µM*
SMILES	Casp7 inh	Hsp90 Hop PPI	ALOX15B inhib	ALOX15 inhib	Casp1 inh	Tau fil binding
CC(=O)NCC(=O)OCC(=O)c1ccc(C)c(C)c1	0%	0%	6%	6%	-1%	6%
CN1CCc2nc(SCCOc3ccccc3)c(C#N)cc2C1	-1%	-10%	4%[2.29 µM]	3.2µM*	4%	68%
CC(=O)NC(c1ccco1)c1ccc2cccnc2c1O (stereo not drawn)	-5%	7.9µM*	33%	3%	-6%	-13%
CCCCCCC(C)n1[nH]c(=O)c2c(C)cc(=O)[nH]c21 (stereo not drawn)	0%	-1%	0%	-2%	-3%	-2%
CCN1CCCC1CNC(=O)c1cc(OC)c(OC)c(OC)c1 (stereo not drawn)	.	.	4%	.	.	.
Cc1noc(C)c1-c1cc(Nc2ccc(F)cc2)ncn1	1%	-5%	-3%	-3%	-1%	-5%
O=[N+]([O-])c1cccc(/C=C/c2nc3ccc([N+](=O)[O-])cc3[nH]2)c1	.	.	-9%	.	.	.
CN(C)c1ncnc2ccc(-c3ccoc3)cc12	-7%	-2%	0%	-5%	-6%	5%
COCCCN1C(=O)c2ccc(C(=O)Nc3ccc(OC)cc3)cc2C1=O	.	.	-1%	.	.	.
COc1ccc(-c2ccc(CCC(=O)O)n2CC(C)C)cc1	.	.	-12%	.	.	.
COCCOC(=O)c1c(C)oc2ccc(NS(=O)(=O)c3ccccc3)cc12	-3%	0%	-10%	-2%	-4%	9%
CC(=O)N(c1ccc2oc(=O)sc2c1)S(=O)(=O)c1cccs1	2%	-8%	-7%	10µM*	-2%	-11%
COc1cccc(C2CC(=O)N3CN(c4cccc(Cl)c4C)CSC3=C2C#N)c1OC (stereo not drawn)	-3%	-5%[2.3 µM]	13µM*	?	-4%	-8%
CC(C)(C)C1CCC(C(=O)Nc2ccccc2)CC1 (stereo not drawn)	.	.	-13%	.	.	.
COc1cc2c(C#N)c(N3CCN(C)CC3)nc(N)c2c(N)n1	.	.	1%	.	.	.
COc1ccccc1-c1cc(-c2ccccc2)nc(SC(C(N)=O)c2ccccc2)c1C#N (stereo not drawn)	.	.	16µM*	.	.	.
Cc1cc(O)c(-c2n[nH]c3c2C(c2cccc(O)c2)N(Cc2cccnc2)C3=O)cc1Cl (stereo not drawn)	32µM*	-6%	18%	-20%	-2%	214%
FC(F)(F)c1cc(-c2ccco2)nc(NCc2cccnc2)n1	-8%	-9%	11%	?	-3%	20µM*
CCc1ccc2c(-c3cccc(Cl)c3)nc(=O)n(CC)c2n1	-1%	-7%	-27%	-4%[25.6 µM]	-2%	32µM*
CCCCCCC(=O)N1CCC(c2nc3c(nnn3Cc3ccccc3Cl)c(=O)[nH]2)CC1	13µM*	-7%	-22%	-21%	-4%	68%
CC1CCC2C(C)(C)C3CC12CC[C@]3(C)O (stereo partly drawn)	-1%	.	1%	?	2%	.
CC1N(C)c2cc(NC(=O)c3ccco3)ccc2C1(C)C (stereo not drawn)	-2%	-12%	-1%	-15%	-1%	20µM*
CN(C)c1ccc(-c2nc(N3CCNCC3)c3ccccc3n2)cc1	-3%	-7%	36%	-10%	-2%	3.2µM*
O=c1cc(N2CCOCC2)c2ccccc2o1	.	.	1%	.	.	.
COc1ccccc1CNc1ccnc(-c2ccccc2OC)n1	-1%	-11%	?	13µM*	-1%	3%

Screening data as filed in PubChem BioAssay.
